Measurements published in the supplement of paper PMC7411054.
Counter-ions that a name gives are not always drawn.

Tests used:
Conditions in all cases: treatment time: 24 h
[1] = tested on: A549-ACTB-RAB5A; assay: phenotypically active (imaging signature differs from DMSO and reproducible) at any of 0.3-9 uM (binary (1 = active, 0 = inactive)); higher = active
Procedure, shortened: (§1)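 Four wells per concentration (0.3, 1, 3 or 9 µM) were treated for 24 h in each of fifteen gene-edited reporter lines from A549, HepG2 and WPMY1 cells, then imaged live. After normalising live-cell features to solvent control wells, deviation was defined as ≥3 of 4 wells lying past the 95th percentile of control Euclidean distances. Reproducibility was defined as a median replicate Pearson correlation above the 95th percentile of non-replicates. Both had to hold for phenotypic activity.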

[2] = tested on: A549-CANX-COX4; assay: as above
Procedure, shortened: as §1

[3] = tested on: A549-GM130-SQSTM1; assay: as above
Procedure, shortened: as §1

[4] = tested on: A549-TP53BP1-CLTA; assay: as above
Procedure, shortened: as §1

[5] = tested on: A549-TUBA1B-RELA; assay: as above
Procedure, shortened: as §1

[6] = tested on: HepG2-ACTB-RAB5A; assay: as above
Procedure, shortened: as §1

[7] = tested on: HepG2-CANX-COX4; assay: as above
Procedure, shortened: as §1

[8] = tested on: HepG2-GM130-SQSTM1; assay: as above
Procedure, shortened: as §1

[9] = tested on: HepG2-TP53BP1-CLTA; assay: as above
Procedure, shortened: as §1

[10] = tested on: HepG2-TUBA1B-RELA; assay: as above
Procedure, shortened: as §1

[11] = tested on: WPMY1-ACTB-RAB5A; assay: as above
Procedure, shortened: as §1

[12] = tested on: WPMY1-CANX-COX4; assay: as above
Procedure, shortened: as §1

[13] = tested on: WPMY1-GM130-SQSTM1; assay: as above
Procedure, shortened: as §1

[14] = tested on: WPMY1-TP53BP1-CLTA; assay: as above
Procedure, shortened: as §1

[15] = tested on: WPMY1-TUBA1B-RELA; assay: as above
Procedure, shortened: as §1

[16] = tested on: A549-ACTB-RAB5A; assay: lowest phenotypically active concentration; higher = less potent
Procedure, shortened: as §1

[17] = tested on: A549-CANX-COX4; assay: as above
Procedure, shortened: as §1

[18] = tested on: A549-GM130-SQSTM1; assay: as above
Procedure, shortened: as §1

[19] = tested on: A549-TP53BP1-CLTA; assay: as above
Procedure, shortened: as §1

[20] = tested on: A549-TUBA1B-RELA; assay: as above
Procedure, shortened: as §1

SMILES	phenotypically active [1]	phenotypically active [2]	phenotypically active [3]	phenotypically active [4]	phenotypically active [5]	phenotypically active [6]	phenotypically active [7]	phenotypically active [8]	phenotypically active [9]	phenotypically active [10]	phenotypically active [11]	phenotypically active [12]	phenotypically active [13]	phenotypically active [14]	phenotypically active [15]	lowest phenotypically active concentration [16]	lowest phenotypically active concentration [17]	lowest phenotypically active concentration [18]	lowest phenotypically active concentration [19]	lowest phenotypically active concentration [20]
CC(=O)N1CCN(C)CC1 [1-Acetyl-4-methylpiperazine hydrochloride]	0 (inactive)	0 (inactive)	0 (inactive)	0 (inactive)	0 (inactive)	0 (inactive)	0 (inactive)	0 (inactive)	0 (inactive)	0 (inactive)	0 (inactive)	0 (inactive)	0 (inactive)	0 (inactive)	0 (inactive)	–	–	–	–	–
C/C=C1/[C@H]2C=C(C)C[C@]1(N)c1ccc(=O)[nH]c1C2 [Huperzine A]	0 (inactive)	0 (inactive)	0 (inactive)	0 (inactive)	0 (inactive)	0 (inactive)	0 (inactive)	0 (inactive)	0 (inactive)	0 (inactive)	0 (inactive)	0 (inactive)	0 (inactive)	0 (inactive)	0 (inactive)	–	–	–	–	–
O=C(O)c1ccc(N2N=C(Cc3ccccc3)/C(=C/c3ccc(-c4ccccc4F)o3)C2=O)cc1	0 (inactive)	0 (inactive)	0 (inactive)	0 (inactive)	0 (inactive)	0 (inactive)	0 (inactive)	0 (inactive)	0 (inactive)	0 (inactive)	0 (inactive)	0 (inactive)	0 (inactive)	0 (inactive)	0 (inactive)	–	–	–	–	–
c1ccc(CC2=NCCN2)cc1 [tolazoline]	0 (inactive)	0 (inactive)	0 (inactive)	0 (inactive)	0 (inactive)	0 (inactive)	0 (inactive)	0 (inactive)	0 (inactive)	0 (inactive)	0 (inactive)	0 (inactive)	0 (inactive)	0 (inactive)	0 (inactive)	–	–	–	–	–
Cc1ccc(-c2cc(C(F)(F)F)nn2-c2ccc(S(N)(=O)=O)cc2)cc1 [celecoxib]	0 (inactive)	0 (inactive)	0 (inactive)	0 (inactive)	0 (inactive)	0 (inactive)	0 (inactive)	0 (inactive)	0 (inactive)	0 (inactive)	0 (inactive)	0 (inactive)	0 (inactive)	0 (inactive)	0 (inactive)	–	–	–	–	–
COc1ccc(OC)c(C(O)CNC(=O)CN)c1 (stereo unspecified) [midodrine]	0 (inactive)	0 (inactive)	0 (inactive)	0 (inactive)	0 (inactive)	0 (inactive)	0 (inactive)	0 (inactive)	0 (inactive)	0 (inactive)	0 (inactive)	0 (inactive)	0 (inactive)	0 (inactive)	0 (inactive)	–	–	–	–	–
O=C(c1cccc(Br)c1)N1CCC(N2CCCC2)CC1 [UNC 926 hydrochloride]	0 (inactive)	0 (inactive)	0 (inactive)	0 (inactive)	0 (inactive)	0 (inactive)	0 (inactive)	0 (inactive)	0 (inactive)	0 (inactive)	0 (inactive)	0 (inactive)	0 (inactive)	0 (inactive)	0 (inactive)	–	–	–	–	–
COC(=O)c1sccc1S(=O)(=O)Nc1ccc(Nc2ccccc2)cc1OC	0 (inactive)	0 (inactive)	0 (inactive)	0 (inactive)	0 (inactive)	0 (inactive)	0 (inactive)	0 (inactive)	0 (inactive)	0 (inactive)	0 (inactive)	0 (inactive)	0 (inactive)	0 (inactive)	0 (inactive)	–	–	–	–	–
O=C(/C=C/c1ccc(OCc2ccccc2)cc1)c1c(O)cc(OCc2ccccc2)cc1OCc1ccccc1 [4,2,4'-Tribenzyloxy-6'-hydroxychalcone]	0 (inactive)	0 (inactive)	0 (inactive)	0 (inactive)	0 (inactive)	0 (inactive)	0 (inactive)	0 (inactive)	0 (inactive)	0 (inactive)	0 (inactive)	0 (inactive)	0 (inactive)	0 (inactive)	0 (inactive)	–	–	–	–	–
CCCCCCC(=O)OC1CC(C)(C)NC(C)(C)C1 [TMPH hydrochloride]	0 (inactive)	0 (inactive)	0 (inactive)	0 (inactive)	0 (inactive)	0 (inactive)	0 (inactive)	0 (inactive)	0 (inactive)	0 (inactive)	0 (inactive)	0 (inactive)	0 (inactive)	0 (inactive)	0 (inactive)	–	–	–	–	–
CCCCCC1CC1CC1CC1CCCCCCCC(=O)O (stereo unspecified)	0 (inactive)	0 (inactive)	0 (inactive)	0 (inactive)	0 (inactive)	0 (inactive)	0 (inactive)	0 (inactive)	0 (inactive)	0 (inactive)	0 (inactive)	0 (inactive)	0 (inactive)	0 (inactive)	0 (inactive)	–	–	–	–	–
COc1ccc2c3c1O[C@H]1C[C@@H](O)C=C[C@@]31CCN(C)C2 [galantamine]	0 (inactive)	0 (inactive)	0 (inactive)	0 (inactive)	0 (inactive)	0 (inactive)	0 (inactive)	0 (inactive)	0 (inactive)	0 (inactive)	0 (inactive)	0 (inactive)	0 (inactive)	0 (inactive)	0 (inactive)	–	–	–	–	–
CC1(COc2ccc(CC3SC(=O)NC3=O)cc2)CCCCC1 (stereo unspecified) [Ciglitazone]	0 (inactive)	0 (inactive)	0 (inactive)	0 (inactive)	0 (inactive)	0 (inactive)	0 (inactive)	0 (inactive)	0 (inactive)	0 (inactive)	0 (inactive)	0 (inactive)	0 (inactive)	0 (inactive)	0 (inactive)	–	–	–	–	–
NNCCc1ccccc1 [phenelzine]	0 (inactive)	0 (inactive)	0 (inactive)	0 (inactive)	0 (inactive)	0 (inactive)	0 (inactive)	0 (inactive)	0 (inactive)	0 (inactive)	0 (inactive)	0 (inactive)	0 (inactive)	0 (inactive)	0 (inactive)	–	–	–	–	–
CC(C)N(CCC(=O)c1ccc2ccccc2c1)Cc1ccccc1	0 (inactive)	0 (inactive)	0 (inactive)	0 (inactive)	0 (inactive)	0 (inactive)	0 (inactive)	0 (inactive)	0 (inactive)	0 (inactive)	0 (inactive)	0 (inactive)	0 (inactive)	0 (inactive)	0 (inactive)	–	–	–	–	–
CN(C(=O)CCCOc1ccc2[nH]c(=O)ccc2c1)C1CCCCC1 [Cilostamide]	0 (inactive)	0 (inactive)	0 (inactive)	0 (inactive)	0 (inactive)	0 (inactive)	0 (inactive)	0 (inactive)	0 (inactive)	0 (inactive)	0 (inactive)	0 (inactive)	0 (inactive)	0 (inactive)	0 (inactive)	–	–	–	–	–
COC(=O)C1CC23C=CCN4CCC5(c6ccccc6NC15[C@H]2C)C43 (stereo partly specified) [Vindolinine dichlorhydrate]	0 (inactive)	0 (inactive)	0 (inactive)	0 (inactive)	0 (inactive)	0 (inactive)	0 (inactive)	0 (inactive)	0 (inactive)	0 (inactive)	0 (inactive)	0 (inactive)	0 (inactive)	0 (inactive)	0 (inactive)	–	–	–	–	–
Cc1cc(C)nc(SCC(=O)Nc2ncc(Cc3cccc4ccccc34)s2)n1	0 (inactive)	0 (inactive)	0 (inactive)	0 (inactive)	0 (inactive)	0 (inactive)	0 (inactive)	0 (inactive)	0 (inactive)	0 (inactive)	0 (inactive)	0 (inactive)	0 (inactive)	0 (inactive)	0 (inactive)	–	–	–	–	–
C[C@H](CCC(=O)NCC(=O)O)[C@H]1CC[C@H]2[C@@H]3[C@H](O)C[C@@H]4C[C@H](O)CC[C@]4(C)[C@H]3C[C@H](O)[C@]12C [Glycocholic acid]	0 (inactive)	0 (inactive)	0 (inactive)	0 (inactive)	0 (inactive)	0 (inactive)	0 (inactive)	0 (inactive)	0 (inactive)	0 (inactive)	0 (inactive)	0 (inactive)	0 (inactive)	0 (inactive)	0 (inactive)	–	–	–	–	–
CC(=O)OCC(=O)[C@@]12OC3(CCCC3)O[C@@H]1C[C@H]1[C@@H]3CCC4=CC(=O)C=C[C@]4(C)[C@@]3(F)[C@@H](O)C[C@@]12C [amcinonide]	1 (active)	1 (active)	1 (active)	1 (active)	1 (active)	0 (inactive)	0 (inactive)	0 (inactive)	0 (inactive)	0 (inactive)	0 (inactive)	0 (inactive)	0 (inactive)	0 (inactive)	0 (inactive)	≤ 0.3 µM	≤ 0.3 µM	≤ 0.3 µM	≤ 0.3 µM	≤ 0.3 µM
C[C@@H](Oc1cc(-n2cnc3ccc(CN4CCN(C)CC4)cc32)sc1C(N)=O)c1ccccc1C(F)(F)F	1 (active)	1 (active)	1 (active)	1 (active)	1 (active)	1 (active)	1 (active)	1 (active)	1 (active)	1 (active)	1 (active)	1 (active)	1 (active)	1 (active)	1 (active)	≤ 0.3 µM	≤ 0.3 µM	≤ 0.3 µM	≤ 0.3 µM	≤ 0.3 µM
C[C@H]1C[C@@H]2[C@H]([C@@H](O)C[C@@]3(C)[C@H]2CC[C@]3(O)C(=O)CO)[C@@]2(C)C=CC(=O)C=C12 [methylprednisolone]	1 (active)	1 (active)	1 (active)	1 (active)	1 (active)	0 (inactive)	0 (inactive)	0 (inactive)	0 (inactive)	0 (inactive)	0 (inactive)	0 (inactive)	0 (inactive)	0 (inactive)	0 (inactive)	≤ 0.3 µM	≤ 0.3 µM	≤ 0.3 µM	≤ 0.3 µM	≤ 0.3 µM
C=CCc1ccc(O)c(-c2ccc(O)c(CC=C)c2)c1 [Honokiol]	1 (active)	0 (inactive)	0 (inactive)	0 (inactive)	0 (inactive)	0 (inactive)	0 (inactive)	0 (inactive)	0 (inactive)	0 (inactive)	0 (inactive)	0 (inactive)	0 (inactive)	0 (inactive)	0 (inactive)	9 µM	–	–	–	–
